Measured potencies and affinities stand elsewhere. Activity calls are given as the source filed them.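 Rule for the calls: active = good curve fit with EC50 under 10 µM, EC50 error below a tenth of EC50, span above a set limit; inactive = the rest.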
Each molecule was assayed against Beta-adrenergic receptor kinase 1 (Homo sapiens) (UniProt P25098) (assay: GRK2 inhibitors displacing RNA aptamer, dose response, biochemical, flow cytometry beads, FAM-aptamer, powder set 1 (AID 588720)). Conditions: biotinylated GRK2 beads, FAM-aptamer displacement; series mostly up to 100 µM.
Beta-adrenergic receptor kinase 1 (Homo sapiens), sequence (P25098 whole entry, looked up): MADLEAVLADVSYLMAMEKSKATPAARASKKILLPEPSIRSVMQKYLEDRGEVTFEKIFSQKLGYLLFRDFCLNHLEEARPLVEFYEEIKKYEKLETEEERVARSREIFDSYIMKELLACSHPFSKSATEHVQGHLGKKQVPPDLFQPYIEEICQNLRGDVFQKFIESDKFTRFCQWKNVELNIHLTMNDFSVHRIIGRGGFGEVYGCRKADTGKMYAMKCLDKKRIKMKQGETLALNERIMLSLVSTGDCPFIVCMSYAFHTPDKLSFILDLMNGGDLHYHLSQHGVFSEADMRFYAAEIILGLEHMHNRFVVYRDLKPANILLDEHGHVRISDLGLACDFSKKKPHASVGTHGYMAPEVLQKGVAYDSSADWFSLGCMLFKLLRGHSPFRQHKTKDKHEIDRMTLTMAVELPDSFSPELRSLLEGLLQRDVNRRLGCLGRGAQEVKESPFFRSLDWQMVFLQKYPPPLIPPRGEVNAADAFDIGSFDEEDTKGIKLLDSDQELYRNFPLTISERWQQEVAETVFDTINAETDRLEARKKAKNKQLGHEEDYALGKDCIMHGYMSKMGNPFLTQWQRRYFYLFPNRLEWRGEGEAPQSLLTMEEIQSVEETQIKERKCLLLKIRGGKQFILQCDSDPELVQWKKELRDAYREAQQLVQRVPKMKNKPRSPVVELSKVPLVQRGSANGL

outcome, inactive:
Cc1cc2ccccc2n1CCNC(=O)c1cccs1
O=C(O)C1CC(=O)N(c2ccc3c(c2)OCCO3)C1 (configuration not stated)
COC(=O)c1ccccc1NC(=O)CCS(=O)(=O)c1ccc(Br)s1
CC(=O)N1CCN(Cc2nc3cc(Cl)ccc3c(=O)[nH]2)CC1
O=C(CN1CCc2ccccc21)NC(=O)NCc1ccccc1
Cc1cc2ccccc2n1CCNC(=O)C(C)Oc1ccccc1 (configuration not stated)
Cc1ccc(CCNC(=O)CCS(=O)(=O)c2ccc(Br)cc2)cc1
